Screening data deposited in PubChem by National Center for Advancing Translational Sciences (NCATS).
Hits are enriched below; roughly 10% of the tested compounds scored in any of these assays.
3T3 cytotox = kills NIH 3T3 cells. NIH 3T3 viability, CellTiter-Glo ATP luminescence, 48-72 h. Potency, µM (doses to about 96.7 µM), inactives show at the top dose activity change, negative = cytotoxicity, hits mostly inhibitors. actives 4.3% (n = 94,000). AID 1345082; note: nearly all actives have a fitted effect of over 55% in size
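Cytotoxicity was measured by CellTiter-Glo ATP luminescence after 48 or 72 h compound exposure at 37 °C. Mouse NIH 3T3 fibroblasts were seeded at 400 cells/well and dosed by 23 nL pin transfer.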
GPT2 inh = GPT2 alanine aminotransferase inhibition; Recombinant GPT2, coupled pyruvate oxidase/HRP Amplex Red fluorescence; Potency, µM (top dose mostly 57.7 µM), for the others: at the top dose activity change, negative = inhibition, actives largely listed as inhibitors; actives 0.25% (n = 100,000); note: nearly all actives have a fitted effect of over 60% in size
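Fluorescence of coupled pyruvate oxidase/HRP/Amplex Red system (50uM Amplex, 30 min, dark) reports pyruvate formed by GPT2. Enzyme reaction: 10ng/uL GPT2, 2mM L-alanine, 250uM a-KG, 30 min room temperature, pH 7.5; 50uM AOA control.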
NPR1 antag = blocks ANP-stimulated signaling of human Npr1 receptor; AID 1347048; Potency, µM (titrated, usually from 46.3 µM), without a hit: at the top dose activity change, negative = inhibition, hits mostly inhibitors; P16066; actives 1.6% (n = 76,000); HEK293 hNpr1 GloSensor cGMP, ANP-stimulated luminescence; calls by dose curve; note: nearly all actives have a fitted effect of over 60% in size
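HEK293 cells stably expressing human Npr1 and cGMP GloSensor pGS-40F, loaded 2 h with 2% GloSensor reagent, given compound 30 min at room temperature. Luminescence read before and 20 min after 0.1 nM hNppA.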
HEK cytotox = HEK 293 cell cytotoxicity; actives 6.6% (n = 94,000); HEK 293 viability, ATP luminescence (CellTiter-Glo), 48-72 h; Potency, µM (series often up to 115 µM), for the others: at the highest dose activity change, negative = cytotoxicity, hits mostly inhibitors; note: nearly all actives have a fitted effect of over 60% in size
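qHTS cytotoxicity; HEK 293, 250 cells/well; compound pinned; 48 or 72 hr, 37 degree Celsius, 5% CO2, 95% humidity; CellTiter-Glo, 10 min RT; luminescence (ATP).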
FLuc inh = blocks purified firefly luciferase enzyme activity. P08659. Potency, µM (titrated, usually from 115 µM), hits mostly inhibitors. actives 2.5% (n = 76,000). purified P. pyralis luciferase, luminescence, biochemical; note: nearly all actives have a fitted effect of over 65% in size
Target sequence (P08659 whole entry, looked up): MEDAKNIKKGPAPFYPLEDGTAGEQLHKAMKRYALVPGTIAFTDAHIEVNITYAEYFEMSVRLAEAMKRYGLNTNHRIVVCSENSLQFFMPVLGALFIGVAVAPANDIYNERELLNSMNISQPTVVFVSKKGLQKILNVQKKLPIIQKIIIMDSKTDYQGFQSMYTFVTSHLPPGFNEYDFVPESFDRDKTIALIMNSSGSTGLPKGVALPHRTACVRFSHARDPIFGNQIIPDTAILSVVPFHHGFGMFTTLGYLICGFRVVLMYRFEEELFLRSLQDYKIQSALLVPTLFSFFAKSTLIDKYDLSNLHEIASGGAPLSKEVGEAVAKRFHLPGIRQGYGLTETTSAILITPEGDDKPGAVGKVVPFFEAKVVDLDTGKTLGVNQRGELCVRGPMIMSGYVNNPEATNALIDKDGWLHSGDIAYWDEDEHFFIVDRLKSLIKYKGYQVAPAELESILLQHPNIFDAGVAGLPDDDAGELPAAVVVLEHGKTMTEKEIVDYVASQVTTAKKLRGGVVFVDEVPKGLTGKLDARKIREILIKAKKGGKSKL
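Purified 10nM P. pyralis luciferase with 10uM D-luciferin and 10uM ATP in 50mM Tris acetate pH 7.5, 10mM Mg acetate, 0.01% Tween-20, 0.05% BSA. qHTS titration; luminescence read by CCD imager.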
Numbers without * were called inactive; i = inactive; ? = inconclusive; · = no result shown; ! = not confirmed by another sample; [ ] = remark or other dose. Unless noted, calls come from the whole dose curve; as a rule, active = well fitted curve in the direction sought with a large enough effect; inconclusive = small, poorly fitted or top-dose-only effect, or another doubt; inactive = no such curve, though single readings can be large; an effect the other way counts as inactive or inconclusive. % is set by controls: 0 for no effect and ±100 for the full control effect; potency is the fitted concentration of half-maximal effect.

SMILES	3T3 cytotox	GPT2 inh	NPR1 antag	HEK cytotox	FLuc inh
CC(C)(C)C(=O)N1CCC2(CC1)C(=O)N(CC(=O)Nc1cccc(Cl)c1)CN2c1ccccc1	31.6µM*	-4.8%	-1.6%	35.5µM*	i
COC1CN(c2cccc(F)c2)C12CCN(S(=O)(=O)c1cccc(F)c1)CC2 (stereo unspecified)	?	i	·	28.2µM*	·
O=C1c2c(nc(CN3CCC(F)(F)CC3)n2Cc2ccccc2)NCCN1CCOc1ccccc1	-28.2%	0.3%	-8.1%	?	i
NCC1CCCN(Cc2cccc(-c3nc(-c4cccnc4)cc(=O)[nH]3)c2)C1 (stereo unspecified)	?	-8.3%	0.8%	?	i
Cc1nnnn1CCCN1CCC2(CC1)CNC(C(=O)O)C2 (stereo unspecified)	-1.9%	-14.4%	-0.3%	i	i
O=C(NCC1CC1)c1cccc(OC2CN(Cc3cc4ccccc4nc3Cl)C2)c1	?	i	·	?	·
Cc1nc(-c2nc3c([nH]2)CCCNC3=O)cc(=O)[nH]1	4.3%	4.3%	-5.4%	-21.0%	i
CCOC(=O)c1cccc(NC(=O)N2CC[C@@H](CC(=O)NCc3ccccc3)[C@@H](CC)C2)c1	?	0.8%	-2.6%	?	i
O=C(NCc1ccc(F)cc1)C1CCCN(Cc2cccc(-c3cccs3)c2)C1 (stereo unspecified)	?	-11.7%	·	39.8µM*	·
Cn1c(CCNC(=O)Cn2nc3c(cc2=O)CCCCC3)nc2ccccc21	i	i	-0.8%	-5.7%	i
O=C(NCc1ccccc1)c1ccccc1OC1CN(Cc2ccncc2)C1	?	i	-5.9%	39.8µM*	i
O=C(NCC(F)F)C1CCCN(Cc2cccc(-c3cccs3)c2)C1 (stereo unspecified)	?	-1.1%	·	89.1µM*	·
COc1cccc(-c2cnc3n[nH]c(-c4ccc5c(c4)OCO5)c3n2)c1	50.1µM*	-0.2%[88.5 µM]	-10.7%[70.6 µM]	?	i
OCCC1CN(Cc2nc3ccccc3s2)CCN1Cc1ccc(F)c(F)c1 (stereo unspecified)	-22.8%	i	-29.5%	79.4µM*	i
CCCCN(CCC(=O)NCCc1ccccc1)C(=O)c1cc(C)oc1C	35.5µM*	i	?	14.1µM*	i
COc1ccc(NC(=O)Cn2c(=O)c(-c3noc(C)n3)c3n(c2=O)CCCC3)cc1Cl	i	i	0.0%	19.3%	i
Cc1noc(C)c1S(=O)(=O)N1CCC2(CC1)CC(N(C)Cc1ccccc1)CCO2 (stereo unspecified)	?	i	14.8%	-26.9%	i
CN(CC1CCOCC1)C(=O)CCCc1ccccc1	-5.0%	i	-0.6%	2.1%	39.8µM*
COc1ccc(C(=O)NC2CCN(c3cc(-c4ccc(OC)cc4)[nH]n3)CC2)cc1	?	-18.3%	-19.2%	?	i
Cc1ccc(CN(C(=O)c2ccco2)c2ccc(CC(=O)NCc3ccccc3)cc2)cc1	?	0.3%	-18.2%	35.5µM*	i
c1csc(-c2nc3ccncc3[nH]2)c1	100µM*!	2.4%[88.5 µM]	11.0%[70.6 µM]	?	?
CC(C)(C)c1ccc(-c2cc(C[C@H]3CNCC[C@H]3CC(=O)NC3CCCCC3)no2)cc1	20µM*	-0.6%	-11.9%	12.6µM*	i
CC1=C[C@@H](CNS(=O)(=O)c2ccc(C#N)cc2)[C@H](C(C)C)C[C@H]1CC(=O)N1CCOCC1	-25.9%	3.5%	6.1%	-5.4%	i
CC1(C)[C@H](Cc2cc(COc3ccccc3)on2)C[C@@H]1NC(=O)COc1ccccc1	63.1µM*	-8.8%[88.5 µM]	?	50.1µM*	i
Cc1coc2c1C(=O)C(=O)c1c-2ccc2c1CCCC2(C)C	·	14.1µM*	·	·	·
SMILES	3T3 cytotox	GPT2 inh	NPR1 antag	HEK cytotox	FLuc inh
CCc1noc(-c2cn(C3CCN(C(=O)COc4ccccc4)C3)nn2)n1 (stereo unspecified)	-18.5%	-10.4%	-9.0%	-1.5%	i
CSc1ccc(-c2cccc(CN)c2)cc1	25.1µM*	0.8%[88.5 µM]	·	?	·
Cc1ccc2nc(NC(=O)C3CC(=O)N(c4n[nH]c5ccccc45)C3)sc2c1 (stereo unspecified)	31.6µM*	-5.6%	-0.7%	39.8µM*	i
O=C1c2c(nc(COc3ccc(F)cc3F)n2Cc2ccccc2)NCCN1CCOc1ccccc1	?	-10.2%	?	44.7µM*	i
O=C(COc1ccc(Cl)cc1)N1CCN(c2cc(-c3cccs3)[nH]n2)CC1	22.4µM*	i	-17.1%	?	i
CCn1cc(S(=O)(=O)N2CCCN(S(=O)(=O)c3ccccc3)CCC(=O)NCC2)cn1	-17.9%	i	-3.6%	-14.2%	i
COCC1CN(Cc2ccc(C(C)C)cc2)CC12CCNCC2 (stereo unspecified)	?	i	-9.9%	44.7µM*	i
COc1cc2c(cc1-c1c(-c3ccccc3)ncn1CCCO)CCC2	?	-22.2%	-15.8%	?	i
COc1ccccc1-c1cccc(CN2CCCC(C(=O)Nc3ccc(F)cc3)C2)c1 (stereo unspecified)	?	i	·	12.6µM*	·
O=C1NC(C(=O)N2CCN(Cc3ccc4c(c3)OCO4)CC2)Cn2cccc21 (stereo unspecified)	5.0%	-13.3%	1.6%	-6.7%	i
Cc1noc2c(-c3cccnc3N(C)C)cc(-c3ccccc3)nc12	?	-1.2%[88.5 µM]	-1.4%[70.6 µM]	?	i
CCOc1ccccc1CN1CCC(=O)N(CC)C2(CCOCC2)C1	-6.3%	i	·	i	·
COc1cccc(CN2CCC(C(=O)Nc3ccccc3-c3cccc(OC)c3)CC2)c1	?	-10.1%	?	22.4µM*	i
COc1ccc(Nc2cnc3ccc(-c4cccc(CO)c4)nn23)cc1OC	?	-2.0%[88.5 µM]	-15.2%[70.6 µM]	?	?
CCOc1ncccc1C(=O)N1CCc2onc(-c3ccccc3F)c2C1	?	4.5%	-18.9%	?	i
COc1cccc(-c2ccnc(-c3nnc(C)n3CCN3CCOCC3)c2)c1	-19.1%[138 µM]	?	-1.1%[70.6 µM]	?	i
CC1(c2noc(-c3ccccn3)n2)CCN(C(=O)C2CCN(C(=O)c3ccc(=O)[nH]c3)CC2)CC1	?	i	15.1%	-19.8%	i
Cc1ccc(Nc2ccnc(N3CCC(NC(=O)c4ccc(Cl)cc4)CC3)n2)cc1	31.6µM*	i	·	22.4µM*	·
c1cc(-c2noc([C@@H]3Cc4nc[nH]c4CN3CC3CCCCC3)n2)ccn1	79.4µM*	i	-5.8%[70.6 µM]	?	i
